Inconclusive results are not listed. Unmarked numbers belong to inactive results. Calls come from the whole dose curve; as a rule, active = well fitted cell-killing curve with a large enough effect; inconclusive = small, poorly fitted or top-dose-only effect; inactive = flat fitted curve, though single readings scatter.

The values below come from PubChem BioAssay (NCATS).
% is set by controls: 0 for no effect and ±100 for the full control effect.

A short description of this assay: Cell Viability - LYMP2-006 (AID 978). Note: nearly all actives have a fitted effect of over 60% in size. Conditions: LYMP2-006 lymphoblastoid cell viability, qHTS; series mostly up to 92.2 µM; activity change, negative = cytotoxicity: at the top concentration. An excerpt: NIH Chemical Genomics Center [NCGC]
NIH Molecular Libraries Screening Centers Network [MLSCN]
National Institutes of Environmental Health Sciences [NIEHS]
National Toxicology Program [NTP]
We have developed a 1536-well cell-based assay for quantitative high throughput screening (qHTS) against a number of cell lines to determine in vitro cytotoxicity of small molecules. This particular assay uses a human lymphoblastoid cell line (LYMP2-006) purchased from Coriell Institute for Medical Research.
NCGC Assay Protocol Summary:
The CellTiter-Glo luminescent cell viability assay (Promega) is a homogeneous method to measure the number of viable cells in culture. The end point readout of this assay is based on quantitation of intracellular ATP, an indicator of metabolic activity, using the luciferase reaction. Luciferase catalyzes the oxidation of beetle Luciferin to oxyluciferin and light in the presence of ATP. The luminescent signal is proportional to amount of ATP present.
Using the CellTiter-Glo luminescent cell viability assay, the amount of cellular ATP was measured in the lymphoblastoid cell line with complete culture medium following compound treatment for 24 hours. The assay was performed in opaque white Kalypsys 1536-well plates. In the screen, tetraoctylammonium bromide was used as positive control. Library compounds were measured for their ability to cause acute toxicity in the cell line, as reflected by a decrease in intracellular ATP levels, in a concentration-dependent manner. […] AC50 values were determined from concentration-response data modeled with the standard Hill equation.
qHTS protocol for CellTiter Glo lymphoblastoid cellular assay
[Step] [Parameter] [Value] [Description]
1. Reagent; 5 uL; 2500 lymphoblastoid cells/well
2. Time; 5 hr; 37 C incubation
4. Controls; 23 nL; Tetraoctylammonium bromide 6.4pM to 92 uM
5. Time; 24 hr; 37 C incubation
6. Reagent; 5 uL; CellTiter Glo reagent
7. Time; 30 min; Room Temperature
8. Detection; Luminescence; Viewlux plate reader
Keywords: cell viability, cytotoxicity, lymphoblastoid cell line, luminescence, NTPHTS, NTPHTS_NCGC, NIEHS, DSSTox, MLSMR, MLSCN, NIH Roadmap, qHTS, NCGC
A general note: In qHTS, concentration-response curves come from the screen itself.
For the molecule `O=C(O)c1ccccc1C(=O)O`, the “activity change, negative = cytotoxicity” value was -3.35%.
Then `c1ccc2n[nH]nc2c1`, with 7.75%; and `CCCCC(CC)C(=O)O` (stereo not given), with -6.68%; and `CC(C)CO`, with 0.248%.
Take `CC(=O)c1nccs1`: the “activity change, negative = cytotoxicity” value is 6.98%.
`O=Nc1ccc(NO)cc1`: the “activity change, negative = cytotoxicity” value was -25.2%.
Regarding `O=C(O)CNC(=O)c1ccc(CO)o1`, the “activity change, negative = cytotoxicity” value was -0.44%.
Then `N#CCc1ccccc1[N+](=O)[O-]`, with -13%; and `Cc1ccc(C)c([N+](=O)[O-])c1`, with 2.2%; and `NS(=O)(=O)O`, with 0.469%.
Then `Cc1ccco1`, with -2.73%; and `O=[N+]([O-])c1ccc2nc[nH]c2c1`, with -11%; and `CC1CCCO1` (stereo not given), with 3.54%.
Then `O=C(O[C@@H](C(=O)O)[C@@H](OC(=O)c1ccccc1)C(=O)O)c1ccccc1`, with 1.83%; and `CN(C)CCCNCCCN`, with -11.6%; and `CC(C)(C)OC=O`, with 7.98%.
As to `CCNc1ccccc1`, the “activity change, negative = cytotoxicity” value was 12.1%.
For `CCN(C(=O)N(CC)c1ccccc1)c1ccccc1`, the “activity change, negative = cytotoxicity” value is 0.453%.
Turning to `O=Cc1ccc(CO)o1`, the “activity change, negative = cytotoxicity” value was -20.1%.
For `CC(=O)CCc1ccccc1`, the “activity change, negative = cytotoxicity” value is 2.23%.
In the case of `Cc1c(N)cccc1N`, the “activity change, negative = cytotoxicity” value is -3.61%.
Consider `Nc1cc(S(=O)(=O)O)ccc1O`, for which the “activity change, negative = cytotoxicity” value was -10.3%.
As for `OCCO`, the “activity change, negative = cytotoxicity” value is -1.14%.
In the case of `C=C(C)C(=O)OCC(C)C`, the “activity change, negative = cytotoxicity” value is -0.148%.
Then `CCCCCCCCCCCCC1CO1` (stereo not given), with -5.01%.
For the molecule `Cc1ccc2nc(-c3ccc(N)cc3)sc2c1S(=O)(=O)O`, the “activity change, negative = cytotoxicity” value was -22.7%.
Turning to `O=[N+]([O-])c1ccccc1CCO`, the “activity change, negative = cytotoxicity” value is -8.57%.
As to `CNc1ccc([N+](=O)[O-])cc1`, the “activity change, negative = cytotoxicity” value was -9.54%.
For `Cc1ccc2oc(=O)ccc2c1`, the “activity change, negative = cytotoxicity” value is -8.41%.
On to `C/C=C1\CC2C=CC1C2` (stereo not given), for which the “activity change, negative = cytotoxicity” value is -7.98%.
Then `Cc1ccc2c(c1[N+](=O)[O-])C(=O)c1ccccc1C2=O`, with -18.2%; and `NC(=S)NNC(N)=S`, with -11.9%.
Turning to `Nc1cccc(O)c1`, the “activity change, negative = cytotoxicity” value was -0.835%.
Then `C1CCC2OC2C1` (stereo not given), with 3.94%; and `CCCCC=O`, with 6.56%; and `C=CC(=O)OCCCC`, with 11.3%.
Turning to `COC(=O)CCCC(=O)OC`, the “activity change, negative = cytotoxicity” value was 10%.
With `NC(=O)CCCCC(N)=O`, the “activity change, negative = cytotoxicity” value is 0.625%.
Turning to `NC(=O)NC(N)=O`, the “activity change, negative = cytotoxicity” value is -5.47%.
`CC(C)=CCl`: the “activity change, negative = cytotoxicity” value is -15.5%.
